Values without a mark were called inactive. Records with an inconclusive call do not appear. Active and inactive are the calls of the source. Calls follow the shape of the dose curve; as a rule, active = well fitted curve in the direction sought with a large enough effect; inconclusive = small, poorly fitted or top-dose-only effect, or another doubt; inactive = no such curve, though single readings can be large; an effect the other way counts as inactive or inconclusive.

Seven molecules from PubChem BioAssay (NCATS) can be followed below.

The test system of experiment [1] is Zika virus NS2B-NS3 protease (linked construct). In words: Primary screen NINDS Rhodamine qHTS for Zika virus inhibitors (AID 1347160). Also: nearly all actives have a fitted effect of over 55% in size. An outline of the steps:
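Rhodamine110-peptide cleavage (1.5 µM substrate) by 25 nM linked NS2B-NS3 enzyme at pH 8.0 (Tris, Tween 20), after 15 min RT preincubation with compounds; 15-min fluorescence change normalized to controls and Hill-fitted.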

Experiment [2] in a line: Primary qHTS for inhibitors of nuclear receptor binding SET domain protein 2 (NSD2) in an isogenic RCH-ACV NSD2 p.E1099K mutant (9B) (AID 1645876). Also: potency is read from the fitted curve at half-maximal effect; nearly all actives have a fitted effect of over 70% in size. A general note: In qHTS, concentration-response curves come from the screen itself.
Experiment [3] is described as follows: Primary qHTS for inhibitors of nuclear receptor binding SET domain protein 2 (NSD2) in an RCH-ACV wild type WT cells (2C) (AID 1645877). Also: potency is read from the fitted curve at half-maximal effect; nearly all actives have a fitted effect of over 70% in size.
In experiment [4] the target is Glutathione peroxidase 1 (Homo sapiens) (UniProt P07203). The experiment in a line: Primary qHTS Assay for Inhibitors of Recombinant Selenoprotein Glutathione Peroxidase 1 (GPX1) (AID 1845191). Also: nearly all actives have a fitted effect of over 65% in size. In outline:
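GPX1 10 nM, GR 100 nM, GSH 1 mM, NADPH 0.5 mM, CHP 0.5 mM (final). 30-min cpd preincubation, RT. Ex340/Em450 read t=0, t=15 min.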

Experiment [5] addresses Phospholipid hydroperoxide glutathione peroxidase GPX4 (Homo sapiens) (UniProt P36969). The experiment in a line: Primary qHTS Assay for Inhibitors of Recombinant Selenoprotein Glutathione Peroxidase 4 (GPX4) (AID 1845192). Also: nearly all actives have a fitted effect of over 65% in size. Also: potency is read from the fitted curve at half-maximal effect. The settings on record: outcome: dose series up to 50 µM unless noted. An outline of the steps:
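qHTS, GR-coupled: GPX4 200 nM + cpd 30 min RT → GSH 1 mM, NADPH 0.5 mM, GR 100 nM → CHP 0.5 mM start; fluor 340/450 at t0 and t15 min; no-enzyme wells as control.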

Experiment [6] has as its target Luciferin 4-monooxygenase (Photinus pyralis) (UniProt P08659). In words: Primary firefly luciferase (FLuc) qHTS assay for identification of artifact compounds. (AID 1845220). Also: nearly all actives have a fitted effect of over 60% in size. An outline of the steps:
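In this counter-screen for luciferase artifacts, test compounds met substrate (10 uM each luciferin and ATP) before 10 nM enzyme started the reaction. Light output was measured 5 min later.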

The nature of experiment [7]: Primary fluorescence-based thiol-reactive (MSTI) qHTS assay for identification of artifact compounds. (AID 1845221). Also: nearly all actives have a fitted effect of over 65% in size. Also: potency is read from the fitted curve at half-maximal effect. An outline of the steps:
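qHTS titration of compound; 4 uM MSTI, PBS pH 7.4, 2% DMSO; 1 h RT, dark; fluorescence 525/598 nm; normalized to Acetyl-MSTI and MSTI; 4-parameter Hill fit.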

The subject of experiment [8] is Nanoluciferase (engineered Oplophorus gracilirostris luciferase). The experiment in a line: Primary Nanoluciferase (NLuc) qHTS assay for identification of artifact compounds. (AID 1845222).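 Also: NLuc secreted into diluted conditioned medium of S16 cells.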 An outline of the steps:
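Using secreted nanoluciferase in S16 culture medium (0.22 um filtered, 1:55 dilution), compounds were preincubated 15 min at RT. Signal was generated with Nano-Glo reagent (1:100) over 5 min.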

Experiment [9] in a line: Primary redox qHTS assay for identification of artifact compounds. (AID 1845223). In outline:
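Redox-cycling detection via DTT (250 uM final) oxidation coupled to Amplex Red (25 uM)/HRP (250 mU/mL) in HBSS. 15 min preincubation plus 30 min after DTT, room temperature. Ex/Em 525/598 nm; 4-parameter Hill fit against DMSO and 10 uM DA3003.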

In a further experiment the test system is C33A. The experiment in a line: Primary qHTS to identify gynecologic anti-cancer compounds using libraries of approved drugs and bioactive compounds (AID 1345084). Also: nearly all actives have a fitted effect of over 55% in size. The settings on record: Gynecologic cancer cell panel viability, ATPlite luminescence, 48 h; series mostly up to 57.5 µM. In outline:
(§1)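 Cells, 1,000 per well, were allowed to settle for 16 h at 37 C before compound addition. Five concentrations were tested for 48 h, and viability was read by ATPlite luminescence after 15 min at room temperature.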

In a further experiment the test system is CAOV3. The experiment is described as above. Particulars: Gynecologic cancer cell panel viability, ATPlite luminescence, 48 h; series mostly up to 57.5 µM. An outline of the steps: as §1
In general terms: In ATP-based viability assays light output follows the ATP content of the culture.

A further experiment has as its system CASKI. The description is as above. Particulars: Gynecologic cancer cell panel viability, ATPlite luminescence, 48 h; series mostly up to 57.5 µM. An outline of the steps:
as §1

A further experiment deals with Es-2. Described as above. The settings on record: Gynecologic cancer cell panel viability, ATPlite luminescence, 48 h; series mostly up to 57.5 µM. In outline:
as §1

The subject of another experiment is HeLa. The experiment is described as above. The settings on record: Gynecologic cancer cell panel viability, ATPlite luminescence, 48 h; series mostly up to 57.5 µM. In outline: as §1
A further experiment has as its system Hek293T. Described as above. The settings on record: Gynecologic cancer cell panel viability, ATPlite luminescence, 48 h, control line for the selectivity index; series mostly up to 57.5 µM. In outline: as §1
In another experiment the test system is JEG-3. The experiment is described as above. The settings on record: Gynecologic cancer cell panel viability, ATPlite luminescence, 48 h; series mostly up to 57.5 µM. In outline: as §1
Another experiment has as its system OV90. The description is as above. The settings on record: Gynecologic cancer cell panel viability, ATPlite luminescence, 48 h; series mostly up to 57.5 µM. An outline of the steps:
as §1

The subject of a further experiment is Tov-21-G. The experiment is described as above. The settings on record: Gynecologic cancer cell panel viability, ATPlite luminescence, 48 h; series mostly up to 57.5 µM. An outline of the steps: as §1
The next experiment relates to Tov112D. The description is as above. Particulars: Gynecologic cancer cell panel viability, ATPlite luminescence, 48 h; series mostly up to 57.5 µM. In outline:
as §1

The target of experiment [10] is Calcium and integrin-binding protein 1 (Homo sapiens) (UniProt Q99828). The experiment in a line: Primary qHTS for Identification of Calcium Integrin Binding Protein 1 (CIB1) Competitor (AID 1508620).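 Also: GST tagged CIB1 binding a fluorescein labelled alphaIIb integrin peptide tracer; top concentration of the series differs between compounds.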 In outline:
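Fluorescence polarization competition: CIB1-GST (1 uM final) preincubated with compound 15 min at room temperature, then FITC-labeled alphaIIb peptide (100 nM final) added for another 15 min. Polarization read at Ex 480/Em 540.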

Sequence of Glutathione peroxidase 1 (Homo sapiens) (P07203 whole entry, looked up): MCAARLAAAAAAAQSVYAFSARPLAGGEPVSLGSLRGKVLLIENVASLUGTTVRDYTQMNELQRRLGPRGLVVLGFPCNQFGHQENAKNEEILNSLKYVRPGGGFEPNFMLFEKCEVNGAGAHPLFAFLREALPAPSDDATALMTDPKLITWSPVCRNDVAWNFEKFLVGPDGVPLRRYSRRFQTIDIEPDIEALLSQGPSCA
Sequence of Phospholipid hydroperoxide glutathione peroxidase GPX4 (Homo sapiens) (P36969 whole entry, looked up): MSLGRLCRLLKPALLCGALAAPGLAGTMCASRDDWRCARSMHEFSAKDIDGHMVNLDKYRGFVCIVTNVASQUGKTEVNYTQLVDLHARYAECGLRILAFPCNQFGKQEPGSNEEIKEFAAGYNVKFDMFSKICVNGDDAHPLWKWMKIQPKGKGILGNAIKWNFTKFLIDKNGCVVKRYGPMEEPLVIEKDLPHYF
Sequence of Calcium and integrin-binding protein 1 (Homo sapiens) (Q99828 whole entry, looked up): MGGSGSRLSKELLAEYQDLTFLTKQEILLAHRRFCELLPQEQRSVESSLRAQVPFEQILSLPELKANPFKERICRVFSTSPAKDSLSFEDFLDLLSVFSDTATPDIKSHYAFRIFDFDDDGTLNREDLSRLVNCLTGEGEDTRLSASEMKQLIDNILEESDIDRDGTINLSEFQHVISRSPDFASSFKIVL

On to `O=C(Nc1ccc(F)cc1)N1CCc2ccccc2C1c1ccc(C(F)(F)F)cc1` (stereo not given), for which the Potency result in experiment [1], in experiment [4], in experiment [5], in experiment [6], in [8] and in [9] was “inactive” each time. In addition, the Potency entry with C33A, in the experiment with CAOV3, with CASKI, with Es-2, in the experiment on HeLa and in the experiment with Hek293T was “inactive” each time. Further, the Potency result with JEG-3, in the experiment on OV90, with Tov-21-G and in the experiment on Tov112D was “inactive” each time. Also, the results for the Potency in experiment [2], in experiment [3] and in [7] were 18.3 µM (active), 18.3 µM (active) and 0.0474 µM (active), respectively.

On to `COc1cc(O)c(C(=O)CCc2ccc(O)cc2)c(O[C@@H]2O[C@H](CO)[C@@H](O)[C@H](O)[C@H]2O)c1`, for which, in [10], the outcome was inactive. Besides, the Potency result (in experiment [4]; in experiment [5]; in experiment [6]; in experiment [8]; in [9]; in the experiment on C33A) was “inactive” each time. For the same molecule, the Potency result in the experiment on CAOV3, in the experiment with CASKI, in the experiment on HeLa, in the experiment with JEG-3, in the experiment on OV90 and in the experiment with Tov-21-G was “inactive” each time. In the experiment on Tov112D, the Potency entry is “inactive”. In experiment [7], the Potency was 9.22 µM (active).

Turning to `N#CCC(C1CCCC1)n1cc(-c2ncnc3[nH]ccc23)cn1` (stereo not given), the Potency entry (in experiment [1]; in [6]; in experiment [7]; in experiment [8]; in [9]; with C33A) was “inactive” each time. Moreover, the Potency entry in the experiment on CAOV3, in the experiment with CASKI, with Es-2, with HeLa, in the experiment on Hek293T and in the experiment with JEG-3 was “inactive” each time. Further, the Potency entry with OV90, in the experiment on Tov-21-G and in the experiment with Tov112D was “inactive” each time. Besides, in experiment [10], the result was inactive. In addition, the Potency in [2] is 12.9 µM (active); in [3] it was 20.5 µM (active); in [5], 18 µM (active).

As to `CC/C(=C(\c1ccc(O)cc1)c1ccc(OCCNC)cc1)c1ccccc1`, the Potency result (in experiment [1]; in experiment [6]; in experiment [7]; in [8]; in experiment [9]; in the experiment with C33A) was “inactive” in each case. For the same molecule, the Potency entry in the experiment on CAOV3, with CASKI, with Es-2, with HeLa, in the experiment with Hek293T and in the experiment on JEG-3 was “inactive” throughout. Besides, the Potency result in the experiment on OV90, in the experiment with Tov-21-G and in the experiment on Tov112D was “inactive” each time.

For the molecule `C=C(C)C(=O)OC1[C@@H]2C(=C)C(=O)O[C@@H]2C[C@@H](C)[C@@H]2C=CC(=O)[C@@]12C` (stereo not given in full), the Potency entry in experiment [1], in experiment [4], in experiment [5], in experiment [6], in experiment [7] and in experiment [8] was “inactive” throughout. Moreover, the Potency entry (in experiment [9]; in the experiment on C33A; with CAOV3; with CASKI; with Es-2; in the experiment on HeLa) was “inactive” in each case. For the same molecule, the Potency entry in the experiment with JEG-3, in the experiment with OV90 and in the experiment with Tov112D was “inactive” throughout. Besides, in experiment [10], the outcome was inactive. The Potency in experiment [3] was 10.1 µM (active).

As to `COc1ccccc1-c1c[nH]c2ncc(-c3cncc(C(=O)N(C)C)c3)cc12`, the Potency result in [1], in [4], in [5], in experiment [6], in [7] and in [8] was “inactive” throughout. In addition, the Potency result in the experiment on C33A, with CASKI, with Es-2, in the experiment on JEG-3 and with OV90 was “inactive” each time. Besides, the result in experiment [10] was inactive.

For the molecule `CC1CCN(c2cc(NC(=O)c3ccccc3)ncn2)CC1`, the Potency result in [1], in experiment [4], in experiment [5], in experiment [6], in [7] and in experiment [8] was “inactive” each time. In addition, the Potency entry (in experiment [9]; with C33A; in the experiment on CAOV3; in the experiment with CASKI; in the experiment with Es-2; in the experiment with HeLa) was “inactive” in each case. The Potency entry in the experiment on Hek293T, in the experiment with JEG-3, with OV90, in the experiment on Tov-21-G and in the experiment with Tov112D was “inactive” in each case. Besides, the result in [10] was inactive.
